In PubChem BioAssay AID1851 (National Center for Advancing Translational Sciences (NCATS), 2009):
In all, about 16,000 compounds went through this assay and about 5,800 (36%) were called active. Roughly 23% stayed inconclusive and do not appear here. The call rests on the fitted dose curve; in most records, active means well fitted curve in the direction sought with a large enough effect; inconclusive means small, poorly fitted or top-dose-only effect, or effect the other way; inactive means no such curve, though single readings can be large or run the other way. Some of the results follow.

The molecules below were run against Cytochrome P450 2C19 (Homo sapiens) (UniProt P33261) (assay: Cytochrome panel assay with activity outcomes). Details: recombinant CYP, pro-luciferin dealkylation, luminescence, p450-cyp2c19; series mostly up to 57.1 µM.
Cytochrome P450 2C19 (Homo sapiens), sequence (P33261 whole entry, looked up): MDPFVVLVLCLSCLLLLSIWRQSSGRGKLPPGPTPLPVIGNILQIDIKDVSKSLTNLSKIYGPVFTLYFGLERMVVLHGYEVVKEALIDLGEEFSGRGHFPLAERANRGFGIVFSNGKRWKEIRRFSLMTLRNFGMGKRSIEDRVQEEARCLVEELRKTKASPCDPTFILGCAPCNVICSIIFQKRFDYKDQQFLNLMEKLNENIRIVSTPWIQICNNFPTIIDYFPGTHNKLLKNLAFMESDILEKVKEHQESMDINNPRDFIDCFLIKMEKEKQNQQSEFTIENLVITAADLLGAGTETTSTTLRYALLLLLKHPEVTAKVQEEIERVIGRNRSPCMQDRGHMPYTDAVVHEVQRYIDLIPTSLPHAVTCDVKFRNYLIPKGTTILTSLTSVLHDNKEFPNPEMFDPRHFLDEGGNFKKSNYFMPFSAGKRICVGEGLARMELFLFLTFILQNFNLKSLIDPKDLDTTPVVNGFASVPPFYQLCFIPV
On the % scale 0 is the no-effect control and ±100 the full control effect.

Compound	AC50	activity, negative = inhibition
CCCCOc1cc(C(=O)NCCN(CC)CC)c2ccccc2n1		-23.7% [at 25.6 µM] (inactive)
COc1ncc2nc(-c3cc(F)cc(F)c3)c(=O)n(C3CC3)c2n1	inactive	
CC(C)(C)NS(=O)(=O)c1ccc(NC(=O)C(Sc2ccccc2)c2ccccc2)cc1 (stereo not given)	3.55 µM (active)	
CCOC(=O)CC1C(=O)NCCN1S(=O)(=O)c1ccc(Cl)c(Cl)c1 (stereo not given)	11.2 µM (active)	
Cc1c(C(=O)Nc2ccc(OCc3ccccc3)cc2)cccc1[N+](=O)[O-]	inactive	
Cc1nc(SCc2cccc(Oc3ccccc3)c2)n[nH]1	5.01 µM (active)	
COc1ccccc1N1CCN(CCN2C(=O)CC3(CCCC3)CC2=O)CC1	inactive	
CCn1c(=O)[nH]c2cc(Cl)c(Cl)cc21	inactive	
O=c1c(-c2ccc(F)c(F)c2)nc2cncnc2n1C1CC1	inactive	
Cc1sc(NC(=O)C(C)C)c(C(=O)Nc2ccccc2)c1C	3.55 µM (active)	
COc1cccc([C@@H]2Oc3ccc(OC)cc3/C(=N/OC[C@@H](O)COCc3ccco3)[C@@H]2O)c1	1.58 µM (active)	
C#CCOCCCC(=O)O		22.8% [at 11.4 µM] (inactive)
COc1cc(/C=C2\SC(=S)N(Nc3ccccc3)C2=O)cc(OC)c1OC	11.2 µM (active)	
CCCN(CCC)S(=O)(=O)c1ccc(C(=O)O)cc1	inactive	
COc1ccccc1NC(=O)CN1CCN(c2ccccc2F)CC1	2.51 µM (active)	
Cn1cc(-c2nc3cnc(Oc4ccccc4)nc3n(Cc3cccs3)c2=O)c2ccccc21	inactive	
COCCNc1ncnc2ccc(-c3ccccc3CN(C)C)cc12	inactive	
CC(C)[C@H]1C(=O)C(C(N)=O)=C(O)[C@]2(O)C(=O)C3=C(O)c4c(O)ccc(N(C)C)c4C[C@H]3C[C@@H]12	inactive	
O=C(NC1CCCc2ccccc21)c1ccc(=O)[nH]c1 (stereo not given)	inactive	
COc1cccc(-c2nccc(-n3ccnc3)n2)c1	2.51 µM (active)	
CCCCCCCCCCCCCCCCCCc1ccc(C(=O)/C=C\C(=O)O)cc1	inactive	
O=C(c1cnccn1)N1CCC2(CC1)CCN(c1ccccn1)CC2	inactive	
COc1ccccc1C1(CC(=O)Nc2nccs2)CCOC(C(C)C)C1 (stereo not given)	1.58 µM (active)	
CCOC(=O)c1c(C)nc2sc3c(=O)n(-c4ccc(C(C)=O)cc4)nnc3c2c1-c1ccc(Cl)cc1	inactive	
COCC(=O)N1CCC2(CCCN(c3cccc(-c4ccccc4)c3)C2)CC1	15.8 µM (active)	

Compound	AC50	activity, negative = inhibition
O=C(O)c1ccccc1/C=N\N=C1c2ccccc2-c2ccccc21		2.09% [at 11.4 µM] (inactive)
Cc1ncc(N=Nc2ccccc2Cl)c(-c2ccccc2)n1	14.1 µM (active)	
O=c1cc(-c2ccccc2)oc2cc(O)c(O)c(O)c12	inactive	
COC(=O)c1c(-c2ccc3ccccc3c2)csc1NC(=O)Cc1ccc(OC)c(OC)c1	1.41 µM (active)	
O=C(CCCN1C(=O)C2C3C=CC(C3)C2C1=O)N1CCN(c2ccccc2)CC1 (stereo not given)	inactive	
CC[C@]1(C)CC(=O)NC1=O	inactive	
Cc1cccc(CNc2nc(-c3ccc4c(c3)OCO4)nc3ccccc23)c1	3.16 µM (active)	
Cc1ccc(-n2c(C)nc3c(cnn3-c3ccc(F)cc3)c2=O)cc1C	22.4 µM (active)	
CC(=O)c1cccc(NS(=O)(=O)c2ccc(N/C=C\C(=O)c3ccc(F)cc3)cc2)c1	5.62 µM (active)	
CC1=c2c(oc3cc(O)c(Nc4c(C)cc(O)cc4O)c(C)c23)=CC(=O)C1=Nc1c(C)cc(O)cc1O	3.16 µM (active)	
COc1ccc(C(=O)N2CCC3(CCCN(CC(C)C)C3)CC2)cc1	inactive	
Cc1cccc(NC(=O)CC2Nc3cccc4cccc(c34)NC2=O)c1 (stereo not given)	2.24 µM (active)	
COc1ccc(NC(=O)c2ccc(COc3ccccc3)o2)cc1	5.62 µM (active)	
O=C(N/C(=C/c1cccs1)c1nc2ccccc2[nH]1)c1ccccc1	inactive	
Cc1cnc(CNc2ncncc2-c2ccc3c(c2)OCO3)cn1	inactive	
NC(=O)c1cc[n+](CC2=C(C(=O)O)N3C(=O)[C@@H](NC(=O)[C@H](c4ccccc4)S(=O)(=O)[O-])[C@@H]3SC2)cc1	inactive	
CN(Cc1cc(Br)cc(Br)c1O)Cc1c(O)ccc2ccccc12	0.501 µM (active)	
O=C1/C(=C/c2ccccc2)[C@@H](NC2CCCCC2)c2ccccc21	1.26 µM (active)	
COc1ccc2[nH]cc(CCNc3ccnc(-c4cccc(NS(C)(=O)=O)c4)n3)c2c1	10 µM (active)	
COc1ccc(NC(=O)N2CC3(CCN(S(C)(=O)=O)CC3)C2)cc1	inactive	
COc1cccc(-c2ccc3ncnc(NCc4cnc(C)cn4)c3c2)c1	15.8 µM (active)	
Fc1cccc(/C=N\N=C/c2cccc(F)c2)c1	inactive	
CN1CCN(c2nc(-c3ccoc3)nc3ccccc23)CC1	inactive	
CCCCC(=O)Nc1ccc(C(=O)NNC(=O)CCc2ccccc2)cc1	inactive	
O=C(CSc1nc(-c2ccccc2)nc2ccccc12)Nc1nccs1	inactive	
